Results reported in PubChem BioAssay (NCI).
The panel holds about 79,000 compounds, 15% with a hit somewhere; the sample as a whole holds those more often. A number with no mark means an inactive call. The source made the active and inactive calls. Rule as the data show it: active = growth inhibition above about 70%; inactive = the rest.

Tests used:
[1] = NCI Yeast Anticancer Drug Screen. Data for the rad50 strain (AID 155);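 also: 0% = growth of vehicle-only cultures of the same strain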; details: S. cerevisiae rad50 strain growth inhibition; at 50.0 µM; stronger effect = higher value
Method in brief: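 A DNA repair-deficient yeast mutant serves as the test organism; compound-induced growth inhibition is calculated against vehicle-treated cells.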

[2] = NCI Yeast Anticancer Drug Screen. Data for the mec2-1 strain (AID 157); details: S. cerevisiae mec2-1 strain, at 50.0 µM, stronger effect = higher value
Method in brief: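 Readout is yeast growth inhibition, normalised to vehicle-treated controls, in the mec2-1 strain exposed to compound.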

[3] = NCI Yeast Anticancer Drug Screen. Data for the sgs1 mgt1 strain (AID 161);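 also: 0% = growth of cultures given vehicle only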; details: S. cerevisiae sgs1 mgt1 strain, at 50.0 µM, stronger effect = higher value
Method in brief: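 Growth of a repair-deficient yeast mutant was monitored after compound treatment and expressed as inhibition relative to vehicle-treated cultures.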

[4] = NCI Yeast Anticancer Drug Screen. Data for the cln2 rad14 strain (AID 165);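 also: 0% = growth equal to vehicle treated cultures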; details: S. cerevisiae cln2 rad14 strain, at 50.0 µM, stronger effect = higher value
Method in brief: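 Relative to vehicle controls, growth inhibition of compound-treated cln2 rad14 yeast was recorded.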

[5] = NCI Yeast Anticancer Drug Screen. Data for the bub3 strain (AID 167); details: S. cerevisiae bub3 mutant strain, at 50.0 µM, stronger effect = higher value
Method in brief: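 Inhibition values come from growth of compound-treated mutant yeast normalised to vehicle-treated controls.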

[6] = NCI Yeast Anticancer Drug Screen. Data for the mlh1 rad18 strain (AID 175); details: S. cerevisiae mlh1 rad18 strain growth inhibition; at 50.0 µM; stronger effect = higher value
Method in brief: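 Test agents were incubated with a yeast strain of defined genotype (DNA damage repair defect). Inhibition of growth was derived by comparison with vehicle-exposed cultures.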

Row | SMILES | growth inhibition [1] | growth inhibition [2] | growth inhibition [3] | growth inhibition [4] [%] | growth inhibition [5] | growth inhibition [6]
1 | CC(C)C(N)=O | 5.1% | -0.1% | -7.15% | -3 | 12.1% | -9.25%
2 | O=C(Nc1ccn(C2CCC(COC(c3ccccc3)(c3ccccc3)c3ccccc3)O2)c(=O)n1)c1ccccc1 (configuration not stated) | 8.05% | 19.4% | 27.6% | -25 | -26.2% | 16.9%
3 | CCC1(C)CC(C)(C)c2ccc(C)cc21 (configuration not stated) | -0.8% | -2.75% | -6.4% | -9.2 | -2.9% | -2.25%
4 | Cc1ccc(OCC2OC(n3cnc4c(Cl)nc(N)nc43)CC2Oc2ccc(C)cc2)cc1 (configuration not stated) | 2.3% | -11% | 13.4% | 14.6 | 2.4% | -13.2%
5 | O=C1Cc2ccccc2NC(c2ccccc2)C1S(=O)(=O)c1ccccc1 (configuration not stated) | 7.05% | 4.35% | 9.3% | -2.15 | -0.05% | 19.6%
6 | C#CC[N+](CC)(CC)CC | 2.6% | -11.9% | -11.3% | -84 | -3.3% | -13.2%
7 | C=CCNC(=O)/C(C)=C(\C)c1ccc(F)cc1 | 4.15% | 6% | 3.2% | -17.7 | 2.5% | -4.7%
8 | O=C(CN1CCN(Cc2ccccc2)CC1)N1CCCn2c1nc1ccccc1c2=O | -18.1% | -16.6% | -7.9% | 7.6 | 11.9% | -3.85%
9 | CN(C)C(=O)NCc1cccnc1 | -21.8% | 10.9% | 0.35% | -78.2 | -3.45% | -10.7%
10 | CCOC(=O)/C(=C\n1c(=O)[nH]c(=O)[nH]c1=S)C(=O)c1ccccc1 | -22.8% | -17.4% | -9.25% | 7.35 | -17.9% | -13.2%
11 | C/C=C(/C)C(=O)OC12CC(C)C3(O)C(C=C(CO)C[C@]4(O)C(=O)C(C)=CC34)C1C2(C)C (some centres not stated) | 16.2% | 1.3% | -12.6% | -0.45 | 7.5% | 1.35%
12 | COc1ccc(C)c(C2=CCCCC2)c1 | 4.65% | 3.45% | -9.15% | -6.55 | -2.35% | -15.8%
13 | O=S(=O)(O)c1ccc(S)cc1 | 2.7% | 1.55% | 16.7% | -6.5 | -31% | 1.6%
14 | Clc1ccc(N=Cc2ccccc2)cn1 | -13.6% | 22.1% | 37% | -14.4 | 6.55% | 47.4%
15 | Cc1nccn1C(C)c1ccccc1 (configuration not stated) | -9.8% | -19.9% | -16.2% | -95.3 | 0.35% | -25.4%
16 | CCOC(=O)c1nc2ccc(C(F)(F)F)cc2nc1Nc1ccc(Cl)c(Cl)c1 | -22.1% | 4.1% | -13.9% | -19 | -1.35% | 6.15%
17 | CC(C(=O)O)C1Nc2ccccc2NC1=O (configuration not stated) | 13.4% | 28.6% | 7.05% | -12.4 | -18.7% | 0.3%
18 | COc1cc(CCC(=O)NS(=O)(=O)c2ccccc2)cc(OC)c1OC | 4.2% | 1.9% | -6.75% | -2.85 | -3.85% | 10.2%
19 | CC(C)c1ccc(C(O)C2CC2)cc1 (configuration not stated) | -14.3% | -40.8% | -15.2% | 3.05 | -19.6% | -11.6%

Row | SMILES | growth inhibition [1] | growth inhibition [2] | growth inhibition [3] | growth inhibition [4] [%] | growth inhibition [5] | growth inhibition [6]
20 | COC(=O)c1cc(C(=O)O)c(=O)n2ccccc12 | 23% | 50% | 32.1% | 53.2 | 35.2% | 41.5%
21 | NC(N)=NS(=O)(=O)c1ccc(N)cc1 | 45% | 23.9% | 26.4% | 14.3 | 13.3% | 13%
22 | COc1ccc2nccc(N)c2c1 | 31.9% | -7.95% | 15.1% | 11.5 | -8.05% | 20.9%
23 | O=S(=O)(CS(=O)(=O)c1ccc(Br)cc1)c1ccc(Br)cc1 | 1.4% | 33.1% | -14.6% | 20.8 | 4.6% | 12%
24 | CC(=O)c1sc(-c2nc(C)c(C(=O)/C=C\c3ccc(/C=C\C(=O)c4sc(-c5nc(C)c(C(C)=O)s5)nc4C)cc3)s2)nc1C | -19.3% | -13.4% | -8.7% | -11.6 | 3.95% | -14.4%
25 | COc1ccc2c(c1)NC(C(C)C)=NS2(=O)=O | 17.9% | 15.8% | 17.4% | 4.95 | 18.4% | 25.8%
26 | Cc1cnc(Br)c(Br)c1 | 2.85% | 0.8% | 3.45% | 15.9 | 5.1% | 13.1%
27 | NC(=O)CC1(C(=O)O)c2ccccc2-c2ccccc21 | 17.1% | -14.2% | 2.65% | -7.55 | 14.6% | -3.95%
28 | CCOC(=O)c1c(C(=O)OCC)c(C)n(/N=N/n2c(C)c(C(=O)OCC)c(C(=O)OCC)c2C)c1C | 29.3% | 9.75% | 23.6% | 26.3 | -1.45% | 12.8%
29 | CCC1(c2ccc(N3C(=O)c4cc(OC)c(OC)cc4C3=O)cc2)CCC(=O)NC1=O (configuration not stated) | -6.25% | 7.65% | -7.25% | -16.1 | -16% | -32.8%
30 | CC(=O)Oc1c(C(=O)O)cccc1-c1ccccc1 | -12.8% | -7.1% | 9.6% | -15.8 | 30% | 4.95%
31 | CCOC(=O)/C(Cc1ccc2c(c1)OCO2)=N\O | -3.05% | -16.1% | -12.9% | -2.25 | 2.25% | -1.1%
32 | OCCOc1c(Cl)c(C(Cl)(Cl)Cl)nc2ccccc12 | 84.2% (active) | 95.3% (active) | 91% (active) | 46 | 94% (active) | 94.3% (active)
33 | CCS(=O)(=O)OCCOC | -2.65% | -26.1% | -17.1% | 57.6 | -14.8% | 10.2%
34 | COc1ccc([B-]23OCC[N+]2(CNC(=O)c2ccccc2O)CCO3)cc1 (configuration not stated) | 27.4% | 2.7% | 13.9% | 14.9 | 7.3% | 17.6%
35 | COc1ccc(OC)c(NC(=O)CCC/C(CC(=O)c2ccc(O)c(OC)c2)=N\Nc2ccc([N+](=O)[O-])cc2)c1 | -25.8% | -0.7% | -38.5% | 23.1 | -6% | -25.6%
36 | O=[N+]([O-])c1ccc(-c2nnc(C34CC5CC(CC(C5)C3)C4)o2)cc1 | -26.7% | -1.2% | -13.4% | -5.9 | -11.2% | -30.1%
37 | CCOC(=O)c1cccc(OCC)c1 | 6.95% | 18.1% | -7.65% | -43 | 3.5% | 6.7%
